Structures are written as SMILES. Values joined by “and” are separate entries in the source; they are usually repeats but may differ in a detail not shown here. Equal entries are not always repeated. Hit rate of the full screen: of about 370,000 compounds, about 2,300 (0.62%) were called active.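 The calls were made as follows: active = lowest replicate activation of at least 40%, so every replicate reaches that level; inactive = the rest.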 Many of the other results were omitted from the sample, so actives are more common in it than they were. Some structures have more than one record in an assay (separate samples or runs), and their calls can disagree.

Data on 25 compounds can be found in PubChem BioAssay AID743287 (Broad Institute, 2014).

The nature of the test: primary screen for activators of insulin secretion dependent on glucose, INS-1E cells, GLuc reporter luminescence (AID 743287).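 Also: 0% = median of neutral control wells and 100% = median of IBMX positive control wells.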 As to conditions: INS-1E GLuc reporter insulin secretion, 2-3 h, at 16.6 µM, stronger effect = higher value.
With `O=C(O)[C@H]1[C@H](CO)[C@H]2Cn3c(cccc3=O)[C@@H]1N2C(=O)c1ccccc1`, the activation is 0.382% (inactive).
Then `Clc1ccc([C@@H]2CC3CCC2N3)cn1` (stereo not given in full), with -8.41% (inactive).
`COc1ccc(C(=O)C2CCCN(Cc3ccc(C)s3)C2)cc1OC` (stereo not given): the activation was 53.8% (active).
Turning to `C/C=C/c1ccc(C2[C@@H]3CN(S(C)(=O)=O)C[C@H]2N3)cc1` (stereo not given in full), the activation was -6.54% (inactive).
Turning to `C=CCN1[C@@H]2CN(S(C)(=O)=O)C[C@H]1C2c1ccc(Br)cc1` (stereo not given in full), the activation was 17.3% (inactive).
As to `COC(=O)[C@@H]1[C@@H](CO)[C@@H]2Cn3c(ccc(C4=CCCCC4)c3=O)[C@H]1N2CC1CC1`, the activation is 6.37% (inactive).
As for `CC(Cc1ccccc1)NC=O` (stereo not given), the figure is 3.77% (inactive); as for `CC(C)Nc1nc(Cl)nc(NC(C)C)n1`, 50.3% (active).
For the compound `COC(=O)C[C@@H]1CC[C@@H]2NC[C@@H](O)COC[C@H]2O1`, the activation was 7.25% (inactive).
For `CCCCCCCCCCCCn1ccc(=N)cc1`, the activation was 212% (active).
In the case of `FC(F)(F)CN1CC2NC(C1)C2c1ccc(Br)cc1` (stereo not given), the activation was -10.5% (inactive).
Then `CC(Cc1ccccc1)NCCC(c1ccccc1)c1ccccc1` (stereo not given), with 182% (active); and `COc1cccc(CN2CCCC(C(=O)c3ccccc3SC)C2)c1O` (stereo not given), with -0.167% (inactive); and `COc1ccccc1CN1[C@@H](CO)[C@@H](c2ccccc2)C12CN(C(=O)Cc1ccccc1)C2`, with -6.56% (inactive).
Consider `COc1cccc(-c2ccc3n(c2=O)C[C@H]2[C@H](CO)[C@@H](C(=O)O)[C@@H]3N2C(=O)c2cnccn2)c1`, for which the activation was 14.6% (inactive).
Consider `Cc1ccc(CN2CCCC(C(=O)c3ccc4c(c3)OCO4)C2)cc1C` (stereo not given), for which the activation was -7.76% (inactive).
Turning to `COC(=O)C[C@H]1CC[C@H]2NC[C@@H](O)COC[C@@H]2O1`, the activation is 44% (active) and 14.5% (inactive).
As for `COC(=O)[C@H]1[C@H](CO)[C@H]2Cn3c(ccc(C4=CCCC4)c3=O)[C@@H]1N2C(=O)CC1CC1`, the activation is -1.71% (inactive).
Consider `CCC(C)NC1(c2ccccc2)CCCCC1` (stereo not given), for which the activation was 12.2% (inactive).
As for `COc1ccc2c(c1)[C@@]13CCCCC1[C@@H](C2)NCC3` (stereo not given in full), the figure is 8.42% (inactive); as for `C[C@@H]1CN([C@H](C)CO)C(=O)CCCn2cc(nn2)CO[C@@H]1CN(C)C(=O)Oc1cccc2ccccc12`, -14.5% (inactive).
Regarding `FC(F)(F)CN1CC2C(c3ccc(Br)cc3)C(C1)N2CC1CC1` (stereo not given), the activation was -3.91% (inactive).
In the case of `CCN(CC)C(=O)[C@@H]1C=C2c3cccc4[nH]c(Br)c(c34)C[C@H]2N(C)C1`, the activation was 13.7% (inactive).
On to `CC(=O)N1C[C@@H]2C(c3ccc(Br)cc3)[C@H](C1)N2C` (stereo not given in full), for which the activation was 27.1% (inactive) and -21.4% (inactive).
Turning to `O=C(O)[C@H]1[C@H](CO)[C@H]2Cn3c(ccc(-c4ccccc4F)c3=O)[C@@H]1N2C(=O)c1cccnc1`, the activation was 19.1% (inactive).
